In PubChem BioAssay (NCATS):
Inconclusive results are not listed. Where a call stands in place of a potency, no number is given. The source made the active and inactive calls. The call rests on the fitted dose curve; in most records, active means well fitted inhibition curve with a large enough effect; inconclusive means small, poorly fitted or top-dose-only effect; inactive means no such curve, though single readings can be large or run the other way.

Test system: Zika virus NS2B-NS3 protease (unlinked complex)
Assay: Primary screen GU Rhodamine qHTS for Zika virus inhibitors: Unlinked NS2B-NS3 protease assay (AID 1347159); further: nearly all actives have a fitted effect of over 60% in size
Conditions: Recombinant ZIKV NS2B-NS3 protease, Rhodamine110 substrate fluorescence; series mostly up to 107 µM
In short: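 Percent inhibition came from the 15-min rise in Rhodamine110 fluorescence (1.5 microM substrate, ~15% conversion), normalized to no-inhibitor and no-enzyme wells and Hill-fitted. Unlinked protease, 25 nM, pH 8.0 Tris buffer; compounds up to 114 microM, 15-min preincubation.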
Potency means the concentration at half of the fitted maximal effect.

Structure (SMILES)	Potency
COc1ccc(C2(C#N)CCC(C(=O)O)CC2)cc1OC1CCCC1 (configuration not stated)	inactive
CCC(C)(Oc1ccc(C2(c3ccc(OC(C)(CC)C(=O)O)cc3)CCCCC2)cc1)C(=O)O (configuration not stated)	31.6 µM (active)
OC(CN1CCN(c2cccc(Cl)c2)CC1)C(c1ccccc1)c1ccccc1 (configuration not stated)	inactive
COCCCOc1ccnc(CS(=O)c2nc3ccccc3[nH]2)c1C (configuration not stated)	inactive
COc1cc2c(N3CCN(C(=O)Nc4ccc(OC(C)C)cc4)CC3)ncnc2cc1OCCCN1CCCCC1	inactive
O=C(O)c1cccc(-c2noc(-c3ccccc3F)n2)c1	inactive
CC(=O)O[C@H]1C(=O)[C@@]2(C)C([C@H](OC(=O)c3ccccc3)[C@]3(O)C[C@H](OC(=O)[C@H](O)[C@@H](NC(=O)c4ccccc4)c4ccccc4)C(C)=C1C3(C)C)[C@]1(OC(C)=O)CO[C@@H]1C[C@@H]2O (some centres not stated)	inactive
Cc1nccn1CC1CCc2c(c3ccccc3n2C)C1=O (configuration not stated)	inactive
COc1cc(Nc2c(C#N)cnc3cc(OCCCN4CCN(C)CC4)c(OC)cc23)c(Cl)cc1Cl	inactive
Cc1cc2c(s1)Nc1ccccc1N=C2N1CCN(C)CC1	inactive
O=C(OC1C[C@H]2CC[C@@H](C1)[N+]21CCCC1)C(O)(c1ccccc1)c1ccccc1 (some centres not stated)	inactive
CC(C)c1nc(CN(C)C(=O)N[C@H](C(=O)N[C@@H](Cc2ccccc2)C[C@H](O)[C@H](Cc2ccccc2)NC(=O)OCc2cncs2)C(C)C)cs1	inactive
